# The list is not random: actives were taken first. Their share in the collection is about 19%.
# DT40 TDP1 no CPT: qHTS for Inhibitors of human tyrosyl-DNA phosphodiesterase 1 (TDP1): qHTS in cells in absence of CPT; DT40 Tdp1-/- hTDP1 cells, no CPT, ATP luminescence, 48 h; AID 686978, 2013; 15% of 420,000 active; Potency, µM (doses to about 46.2 µM), for the others: at the top dose activity change, negative = growth inhibition, most hits filed as inhibitors; further: potency means the concentration at half of the fitted maximal effect; nearly all actives have a fitted effect of over 55% in size
#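 Chicken DT40 Tdp1-/- cells complemented with human TDP1, screened without camptothecin (DMSO vehicle only), 400 cells/well. Compounds pin-transferred, cells incubated at 37 °C for at least 48 hr. Growth read as ATP-dependent luminescence (CellTiter-Glo, 30 min at RT).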
# HT1080 IDH1KD tx: qHTS for induction of synthetic lethality in tumor cells producing 2HG: qHTS for the HT-1080-IDH1KD cell line; AID 686971, 2013; HT-1080 IDH1 knockdown viability, ATP luminescence, 48 h; 2% of 360,000 active; Potency, µM (doses to about 46.1 µM), for inactives: at the highest dose activity, negative = toxicity, most hits filed as cytotoxic;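 further: potency means the concentration at half of the fitted maximal effect; 0% = DMSO wells and -100% = cell-free medium wells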
#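 HT-1080-IDH1KD cells (IDH1 knocked down), 750/well in RPMI with 5% FBS, treated with compound 48 h at 37 degrees C. Viability by CellTiter-Glo luminescence, normalised to DMSO and no-cell wells; concentration-response curves classed.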
# HT1080NT lethal: qHTS for induction of synthetic lethality in tumor cells producing 2HG: qHTS for the HT-1080-NT fibrosarcoma cell line. 1.6% of 360,000 active. Potency, µM (doses to about 46.1 µM), for the others: at the top dose activity, negative = less viability, hits mostly cytotoxic. HT-1080-NT fibrosarcoma viability, CellTiter-Glo ATP luminescence, 48 h;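 further: NT is the 2HG producing partner of a matched IDH1 knockdown line; potency means the concentration at half of the fitted maximal effect; 0% = DMSO-treated cells and -100% = media-only wells without cells; nearly all actives have a fitted effect of over 55% in size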
#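 Viability of the 2HG-overproducing fibrosarcoma line after 48 hours of compound exposure at 37 degrees C was determined by luminescence with CellTiter-Glo, and concentration-effect curves were then fitted and categorized.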
# IL1B secr inh: qHTS for Inhibitors of Inflammasome Signaling: IL-1-beta AlphaLISA Primary Screen. THP-1 LPS/ATP IL-1B secretion, AlphaLISA, 16 h; hits give low values. activity change, % at 57.5 µM. 4.7% of 360,000 active. AID 743279, 2014; in the data active means activity change below about -50%; inconclusive means mostly about -30% to -49%
#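 Secreted IL-1B measured by AlphaLISA bead assay after 16 h compound exposure of THP-1 cells; compounds (final up to 57.5 uM) added 1 h before LPS (250 ng/mL) and ATP (1.25 mM) stimulation; lower signal means less secretion.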
# TDP1 cell CPT: qHTS for Inhibitors of human tyrosyl-DNA phosphodiesterase 1 (TDP1): qHTS in cells in presence of CPT; chicken DT40 Tdp1-/-;hTDP1 cells + 20 nM CPT, ATP luminescence, 48 h; Potency, µM (titrated, usually from 46.2 µM), for the others: top-dose activity change, negative = growth inhibition, most hits filed as inhibitors; 12% of 420,000 active; further: potency means the concentration at half of the fitted maximal effect; nearly all actives have a fitted effect of over 55% in size
#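 Chicken DT40 Tdp1-/- cells stably complemented with human TDP1 were seeded at 400 cells/well in medium containing 20 nM camptothecin, exposed to pin-transferred compounds, and grown at 37 °C for at least 48 hr. Viability was read as ATP luminescence.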
# An asterisk follows results filed as active; i = inactive; ? = inconclusive; . = not tested or not shown; [ ] = dose if it differs, or a comment. Unless noted, the call rests on the fitted dose curve; in most records, active means well fitted curve in the direction sought with a large enough effect; inconclusive means small, poorly fitted or top-dose-only effect, or another doubt; inactive means no such curve, though single readings can be large; an effect the other way counts as inactive or inconclusive. Unless noted, on the % scale 0 is the no-effect control and ±100 the full control effect.
SMILES,DT40 TDP1 no CPT,HT1080 IDH1KD tx,HT1080NT lethal,IL1B secr inh,TDP1 cell CPT
COCCN(C(=S)Nc1ccc(C)c(C)c1)C(C)c1ccco1 (stereo unspecified),?,7.3%,-0.4%,7.6,?
Cc1[nH]n(-c2ccccc2)c(=O)c1N=Nc1c(O)cc(S(=O)(=O)N(C)C)c2ccccc12,6.51µM*,9.2µM*,?,120.4,6.51µM*
COc1ccc(CCNc2nc3ccccc3n3cnnc23)cc1OC,?,7.7%,12.9%,-4.2,-26.0%
Oc1ccc(C[C@H]2CNC(=S)N2CC2CCCN2C[C@H](Cc2ccc(O)cc2)N2C[C@H](Cc3ccc(O)cc3)N(CC3CCCCC3)C2=S)cc1 (stereo partly specified),5.8µM*,?,16.4µM*,0.0,7.31µM*
O=C(CN1CCN(C(=O)c2ccco2)CC1)Nc1ccccc1-c1ccccc1,?,-2.8%,-3.8%,12.7,25.9µM*
COc1cc(OC)cc(-c2oc(=O)c3cc(OC)c(OC)cc3c2C(F)(F)F)c1,-4.7%,13.9%,-0.9%,23.0,-1.7%
CSc1ccc2cc(CNCc3ccccc3F)c(N3CCCC(CO)C3)nc2c1 (stereo unspecified),-11.7%,.,.,.,-5.5%[9.04 µM]
c1ccc(-c2cc(-c3nc(-c4ccccn4)no3)c3ccccc3n2)cc1,8.2µM*,13.2%,1.4%,-15.2,9.2µM*
NC(=O)CC(NC(=O)Cc1ccc(Br)cc1)c1ccc(N2CCN(c3ccccc3)CC2)c([N+](=O)[O-])c1 (stereo unspecified),?,-24.4%,-28.6%,19.8,16.4µM*
O=C(Nc1ccc(N2CCCCC2)c(Cl)c1)c1ccc(N2CCOCC2)c([N+](=O)[O-])c1,12.6µM*,-14.1%,0.6%,-13.0,18.4µM*
Cc1nnc(SCc2cc(=O)[nH]c(N3CCCCC3)n2)s1,-5.4%,8.3%,-4.7%,27.0,-3.0%
CC(C)CN(C(=O)COC(=O)c1cccn1C)c1c(N)n(Cc2ccccc2)c(=O)[nH]c1=O,-22.4%,-0.7%,-1.7%,0.9,16.4%
OCCC1CN(Cc2ccc3cccc(F)c3n2)CCN1Cc1ccccc1 (stereo unspecified),0.2%,-2.3%,-2.6%,0.0,-6.7%
CC(=O)Nc1cccc(C(=O)NCc2ccc3c(c2)CCN3C(C)=O)c1,-13.2%,.,.,.,-8.6%
CCCCOc1ccc(Nc2cc(Cl)ccc2C(=O)O)cn1,-4.1%,-11.0%,-17.3%,3.2,3.8%
CCOc1cc(/C=C2\CN(C)C/C(=C\c3ccc(O)c(OCC)c3)C2=O)ccc1O,2.31µM*,4.61µM*,4.11µM*,-105.4*,5.17µM*
CC(NS(C)(=O)=O)C(c1cccs1)N1CCN(Cc2ccccc2)CC1 (stereo unspecified),?,2.9%,-5.8%,8.4,?
CCCC(=O)NC(c1cccs1)c1cc([N+](=O)[O-])c2cccnc2c1O (stereo unspecified),13µM*,?,-29.4%,?,23.1µM*
CCOC(=O)[C@]12CCC=C1N(Cc1cccc3ccccc13)C(=O)[C@H](CC(=O)NCCC(C)C)C2,20.6µM*,?,?,-54.9*,23.1µM*
CC(C)C1N(C(=O)CN2CCCCC2)CCN1S(=O)(=O)c1ccccc1 (stereo unspecified),0.2%,5.3%,1.0%,-7.1,11.1%
CCOC(=O)/C(=C/c1ccc(OC(=O)c2ccccc2)cc1)C(C)=O,?,-13.3%,-13.9%,i,18.4µM*
Cc1cc(C)c(S(=O)(=O)Oc2ccccc2[N+](=O)[O-])c(C)c1,18.4µM*,?,?,-3.7,20.6µM*
COc1ccc(Cc2c(-c3ccc(F)cc3)nc3c(C)cc(Br)cn23)c(C)c1,18.4µM*,-6.5%,2.4%,21.5,?
COc1cc(-c2cc3nc(NCc4cccc(Cl)c4)ccn3n2)cc(OC)c1OC,5.17µM*,9.2µM*,16.4µM*,17.8,6.51µM*
COc1ccc(NC(=O)CC2C(=O)NCCN2C(=O)Nc2ccc(C(F)(F)F)cc2)cc1 (stereo unspecified),4.7%,?,?,-79.0*,-17.9%
SMILES,DT40 TDP1 no CPT,HT1080 IDH1KD tx,HT1080NT lethal,IL1B secr inh,TDP1 cell CPT
Cc1ccc(S(=O)(=O)Nc2ccc3ccccc3c2)cc1,?,-2.5%,-5.8%,?,?
CCCCOc1ccc(C2CCC(C(C)=O)C(C)C2)cc1 (stereo unspecified),23.1µM*,-5.1%,1.2%,-4.4,?
O=C1NC[C@H](Cc2ccc(O)cc2)N(C[C@@H]2CCCN2C[C@H](Cc2ccc(O)cc2)N2C[C@H](Cc3ccccc3)N(CC3CCCCCC3)C(=O)C2=O)C1=O,?,-0.3%,-14.3%,-25.1,?
O=C(N/N=C/c1ccccc1Cl)C1CC1,1.4%,20.1%,10.8%,?,25.9%
CC(C)NC(=O)COc1ccc(OCc2ccccc2)cc1,29.1µM*,-12.5%,-9.5%,23.2,?
CCOc1ccc(-n2nc(CO)c(C(=O)NCc3cccs3)n2)cc1,16.4µM*,.,.,.,?
CCOC(=O)C(=O)N1CCC(C(=O)OCC)CC1,-5.2%,19.3%,16.5%,.,25.8%
CCN(CC)C(=O)c1ccccc1NC(=O)c1cccc(S(=O)(=O)N(CC)CC)c1,-10.2%,0.5%,-3.7%,-16.2,-16.2%
COc1ccccc1OCCCCNC(C)(C)C,-1.1%,8.2%[9.24 µM],-2.6%,-15.3,2.7%
CCOc1ccc(OCC)c(Nc2cc(C)nc3ncnn23)c1,-11.9%,-5.2%,1.7%,-11.4,1.5%
COc1ccc(CN2CC[C@H]3C=CC[C@@H](C(=O)NCCc4ccccc4)[C@H]3C2=O)cc1OC,?,3.6%,18.8%,0.1,14.1µM*
CC(Nc1nc(-c2ccccc2F)nc2ccccc12)c1ccccc1 (stereo unspecified),?,-4.4%,-16.1%,-90.0*,-21.6%
Cc1ccc(C)n1Cc1ccccc1Cl,-12.8%,-6.8%,-1.9%,-5.7,2.4%
CCc1cccc(CC)c1NC(=O)CN1CC(C)SC1=NC1CCCCC1 (stereo unspecified),13µM*,4.9%,4.9%,-0.3,20.6µM*
CCOc1ccc(C(=O)COC(=O)CNC(=O)C2CCCCC2)cc1,-25.6%,8.4%,-0.7%,11.3,-4.3%
CC(=O)Nc1cccc(NC(=O)Cc2cccs2)c1,-5.1%,0.4%,-3.1%,5.0,4.3%

# Bioassay records deposited in PubChem BioAssay by National Center for Advancing Translational Sciences (NCATS).
